# Data reported in paper PMC7862700, “An all-to-all approach to the identification of sequence-specific readers for epigenetic DNA modifications on cytosine”.
# What was measured:
# Experiment in all cases: DAPPL (digital affinity profiling via proximity ligation, sequencing); 10 mM Tris-HCl pH 7.5, 50 mM NaCl, 1 mM DTT, 4% glycerol, room temperature, 30 min; GST-TFs on glutathione beads, 16-mer random dsDNA library, 0.1% formaldehyde crosslink after washing; high values mean tight binding
# [1] = target: T1, FEV (Homo sapiens, UniProt Q99581 1-238); conditions: protein: recombinant; tags: N-terminal GST; dsDNA, one strand shown
# T1 sequence: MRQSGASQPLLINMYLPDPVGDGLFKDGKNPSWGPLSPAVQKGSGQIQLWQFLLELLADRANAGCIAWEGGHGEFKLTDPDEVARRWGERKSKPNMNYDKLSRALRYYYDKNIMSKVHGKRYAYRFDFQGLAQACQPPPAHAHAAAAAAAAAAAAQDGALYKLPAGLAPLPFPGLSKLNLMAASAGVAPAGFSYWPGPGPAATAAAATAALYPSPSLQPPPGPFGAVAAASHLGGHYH
# In short: (§1)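 Binding signal is given per hexamer as its read frequency for a factor divided by its frequency in the tag-only sample. GST-fused human transcription factors were expressed in yeast, captured on glutathione beads, barcoded with DNA and pooled with that sample, then incubated with 200 nmole of a 16-mer random double-stranded DNA library in Tris/NaCl/DTT/glycerol buffer for 30 min at room temperature. The pools were then washed, crosslinked, proximity-ligated, amplified by PCR and sequenced on an Illumina NextSeq500.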
# [2] = target: ETV5 (Homo sapiens, UniProt P41161 1-510); conditions: protein: recombinant; tags: N-terminal GST; dsDNA, one strand shown
# In short: as §1
# [3] = target: HSF1 (Homo sapiens, UniProt Q00613 1-529); conditions: protein: recombinant; tags: N-terminal GST; chain copies: 3; dsDNA, one strand shown
# In short: as §1
# [4] = target: T2, SPIC (Homo sapiens, UniProt Q8N5J4 1-248); conditions: protein: recombinant; tags: N-terminal GST; dsDNA, one strand shown
# T2 sequence: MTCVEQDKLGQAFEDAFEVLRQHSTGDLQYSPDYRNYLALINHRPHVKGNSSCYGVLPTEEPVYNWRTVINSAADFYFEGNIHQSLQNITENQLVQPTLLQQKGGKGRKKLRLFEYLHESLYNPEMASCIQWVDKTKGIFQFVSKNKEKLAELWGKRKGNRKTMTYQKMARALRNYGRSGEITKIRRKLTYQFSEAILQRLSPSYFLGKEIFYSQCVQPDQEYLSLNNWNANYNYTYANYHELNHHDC
# In short: as §1
# [5] = target: ELF4 (Homo sapiens, UniProt Q99607 1-663); conditions: protein: recombinant; tags: N-terminal GST; dsDNA, one strand shown
# In short: as §1
# [6] = target: T3, ELK4 (Homo sapiens, UniProt P28324-2 1-405); conditions: protein: recombinant; tags: N-terminal GST; dsDNA, one strand shown
# T3 sequence: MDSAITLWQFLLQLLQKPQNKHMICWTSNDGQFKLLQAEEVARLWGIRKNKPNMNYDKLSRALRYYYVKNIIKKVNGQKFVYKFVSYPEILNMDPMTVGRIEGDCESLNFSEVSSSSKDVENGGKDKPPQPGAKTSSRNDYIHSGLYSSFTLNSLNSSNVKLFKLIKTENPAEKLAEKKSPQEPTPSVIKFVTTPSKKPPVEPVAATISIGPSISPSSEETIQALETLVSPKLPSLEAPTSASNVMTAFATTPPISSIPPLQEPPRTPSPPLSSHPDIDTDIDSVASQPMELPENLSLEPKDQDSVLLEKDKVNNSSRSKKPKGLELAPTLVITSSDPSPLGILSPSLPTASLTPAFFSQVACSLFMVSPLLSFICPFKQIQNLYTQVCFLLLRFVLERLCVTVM
# In short: as §1
# [7] = target: T4, ETV2 (Homo sapiens, UniProt O00321 1-342); conditions: protein: recombinant; tags: N-terminal GST; dsDNA, one strand shown
# T4 sequence: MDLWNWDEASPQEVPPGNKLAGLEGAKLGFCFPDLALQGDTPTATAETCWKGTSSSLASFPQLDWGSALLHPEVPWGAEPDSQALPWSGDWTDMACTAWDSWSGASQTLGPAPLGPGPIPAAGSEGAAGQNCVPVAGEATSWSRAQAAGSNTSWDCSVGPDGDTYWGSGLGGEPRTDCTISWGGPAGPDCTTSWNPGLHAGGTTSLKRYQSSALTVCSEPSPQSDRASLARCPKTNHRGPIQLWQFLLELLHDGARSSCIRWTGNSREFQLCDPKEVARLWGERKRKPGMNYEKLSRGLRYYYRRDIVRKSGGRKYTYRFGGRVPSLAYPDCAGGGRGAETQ
# In short: as §1
# [8] = target: T5, ELF3 (Homo sapiens, UniProt P78545 1-371); conditions: protein: recombinant; tags: N-terminal GST; dsDNA, one strand shown
# T5 sequence: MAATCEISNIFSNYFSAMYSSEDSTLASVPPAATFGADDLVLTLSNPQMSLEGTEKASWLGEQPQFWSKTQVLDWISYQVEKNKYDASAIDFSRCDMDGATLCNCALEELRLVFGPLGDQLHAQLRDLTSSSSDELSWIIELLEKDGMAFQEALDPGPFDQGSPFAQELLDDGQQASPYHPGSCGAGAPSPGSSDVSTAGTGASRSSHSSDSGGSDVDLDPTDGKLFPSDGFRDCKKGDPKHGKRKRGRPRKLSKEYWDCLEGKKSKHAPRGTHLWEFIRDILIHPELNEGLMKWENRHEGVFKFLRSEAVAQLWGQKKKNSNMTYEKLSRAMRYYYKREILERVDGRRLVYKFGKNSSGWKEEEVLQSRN
# In short: as §1
# [9] = target: CRX (Homo sapiens, UniProt O43186 1-299); conditions: protein: recombinant; tags: N-terminal GST; dsDNA, one strand shown
# In short: as §1
# [10] = target: ETV1 (Homo sapiens, UniProt P50549 1-477); conditions: protein: recombinant; tags: N-terminal GST; dsDNA, one strand shown
# In short: as §1
# [11] = target: T6, ERF (Homo sapiens, UniProt P50548 1-548); conditions: protein: recombinant; tags: N-terminal GST; dsDNA, one strand shown
# T6 sequence: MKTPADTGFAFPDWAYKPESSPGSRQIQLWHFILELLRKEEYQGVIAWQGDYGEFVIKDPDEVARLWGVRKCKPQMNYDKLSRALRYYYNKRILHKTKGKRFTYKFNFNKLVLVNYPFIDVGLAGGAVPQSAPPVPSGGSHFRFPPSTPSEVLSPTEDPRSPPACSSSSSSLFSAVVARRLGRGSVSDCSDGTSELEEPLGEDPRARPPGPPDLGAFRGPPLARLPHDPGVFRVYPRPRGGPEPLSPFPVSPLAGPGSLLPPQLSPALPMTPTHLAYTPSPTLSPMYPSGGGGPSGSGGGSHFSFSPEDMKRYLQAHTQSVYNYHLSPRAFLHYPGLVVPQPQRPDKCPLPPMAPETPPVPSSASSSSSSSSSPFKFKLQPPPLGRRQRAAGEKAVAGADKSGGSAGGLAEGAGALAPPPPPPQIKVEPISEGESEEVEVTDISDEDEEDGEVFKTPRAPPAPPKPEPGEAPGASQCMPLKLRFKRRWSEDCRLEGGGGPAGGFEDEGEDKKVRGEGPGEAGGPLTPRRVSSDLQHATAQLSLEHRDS
# In short: as §1
# [12] = target: T7, ETV3L (Homo sapiens, UniProt Q6ZN32 1-361); conditions: protein: recombinant; tags: N-terminal GST; dsDNA, one strand shown
# T7 sequence: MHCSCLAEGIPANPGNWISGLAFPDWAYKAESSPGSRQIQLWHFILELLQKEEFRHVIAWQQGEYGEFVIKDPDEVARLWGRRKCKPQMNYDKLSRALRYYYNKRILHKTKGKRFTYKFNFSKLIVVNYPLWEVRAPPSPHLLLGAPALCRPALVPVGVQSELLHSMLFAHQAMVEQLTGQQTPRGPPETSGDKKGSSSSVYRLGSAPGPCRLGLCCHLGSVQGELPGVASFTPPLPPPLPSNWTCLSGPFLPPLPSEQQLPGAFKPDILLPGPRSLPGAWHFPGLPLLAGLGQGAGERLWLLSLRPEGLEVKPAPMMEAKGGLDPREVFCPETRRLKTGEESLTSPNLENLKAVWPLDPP
# In short: as §1
# [13] = target: T8, ETS2 (Homo sapiens, UniProt P15036 1-469); conditions: protein: recombinant; tags: N-terminal GST; dsDNA, one strand shown
# T8 sequence: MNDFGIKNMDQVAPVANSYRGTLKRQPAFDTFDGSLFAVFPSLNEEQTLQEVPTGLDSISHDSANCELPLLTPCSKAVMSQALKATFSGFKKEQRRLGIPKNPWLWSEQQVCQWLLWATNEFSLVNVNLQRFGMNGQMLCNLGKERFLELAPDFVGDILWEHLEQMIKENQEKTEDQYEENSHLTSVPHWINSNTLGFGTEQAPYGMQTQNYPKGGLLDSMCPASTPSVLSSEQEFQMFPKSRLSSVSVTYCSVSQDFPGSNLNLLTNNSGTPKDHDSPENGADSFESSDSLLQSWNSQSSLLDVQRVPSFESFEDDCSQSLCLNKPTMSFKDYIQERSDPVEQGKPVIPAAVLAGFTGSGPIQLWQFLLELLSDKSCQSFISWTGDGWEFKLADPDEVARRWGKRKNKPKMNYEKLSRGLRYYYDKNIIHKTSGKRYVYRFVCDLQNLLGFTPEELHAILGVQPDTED
# In short: as §1
# [14] = target: T9, SPDEF (Homo sapiens, UniProt O95238 1-335); conditions: protein: recombinant; tags: N-terminal GST; dsDNA, one strand shown
# T9 sequence: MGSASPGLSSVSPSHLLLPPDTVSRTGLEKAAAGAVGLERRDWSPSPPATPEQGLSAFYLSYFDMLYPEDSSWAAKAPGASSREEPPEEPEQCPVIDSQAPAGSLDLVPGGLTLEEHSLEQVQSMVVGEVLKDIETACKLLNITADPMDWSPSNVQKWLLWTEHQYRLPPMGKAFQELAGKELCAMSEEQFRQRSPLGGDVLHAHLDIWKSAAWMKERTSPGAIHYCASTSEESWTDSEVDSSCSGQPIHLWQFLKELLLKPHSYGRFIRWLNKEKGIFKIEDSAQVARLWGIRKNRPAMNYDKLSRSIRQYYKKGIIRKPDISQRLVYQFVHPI
# In short: as §1
# [15] = target: T10, ETV7 (Homo sapiens, UniProt Q9Y603 1-341); conditions: protein: recombinant; tags: N-terminal GST; dsDNA, one strand shown
# T10 sequence: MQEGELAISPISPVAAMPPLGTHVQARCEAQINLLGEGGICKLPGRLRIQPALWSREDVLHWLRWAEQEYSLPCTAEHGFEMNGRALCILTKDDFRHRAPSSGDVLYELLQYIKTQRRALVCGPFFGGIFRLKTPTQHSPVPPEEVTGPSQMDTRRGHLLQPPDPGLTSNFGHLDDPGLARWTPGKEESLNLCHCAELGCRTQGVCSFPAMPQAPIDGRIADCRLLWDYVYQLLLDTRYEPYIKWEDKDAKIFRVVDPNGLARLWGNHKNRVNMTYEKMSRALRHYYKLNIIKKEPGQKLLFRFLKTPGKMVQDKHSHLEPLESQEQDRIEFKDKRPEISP
# In short: as §1
# [16] = target: T11, ELF5 (Homo sapiens, UniProt Q9UKW6-2 1-255); conditions: protein: recombinant; tags: N-terminal GST; dsDNA, one strand shown
# T11 sequence: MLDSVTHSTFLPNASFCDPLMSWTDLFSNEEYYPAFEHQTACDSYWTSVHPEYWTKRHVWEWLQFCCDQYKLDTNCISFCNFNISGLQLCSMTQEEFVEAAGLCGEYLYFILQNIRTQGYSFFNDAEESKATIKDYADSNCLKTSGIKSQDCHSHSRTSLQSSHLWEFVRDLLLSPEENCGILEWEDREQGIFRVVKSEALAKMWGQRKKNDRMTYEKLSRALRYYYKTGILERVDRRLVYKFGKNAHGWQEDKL
# In short: as §1
# [17] = target: T12, ETV3 (Homo sapiens, UniProt P41162-2 1-143); conditions: protein: recombinant; tags: N-terminal GST; dsDNA, one strand shown
# T12 sequence: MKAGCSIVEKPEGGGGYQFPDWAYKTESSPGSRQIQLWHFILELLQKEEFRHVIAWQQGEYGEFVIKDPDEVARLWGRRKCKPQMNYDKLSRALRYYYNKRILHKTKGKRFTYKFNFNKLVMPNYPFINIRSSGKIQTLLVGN
# In short: as §1
# [18] = target: ETV6 (Homo sapiens, UniProt P41212 1-452); conditions: protein: recombinant; tags: N-terminal GST; dsDNA, one strand shown
# In short: as §1
# Chain of ETV5 (P41161 whole entry): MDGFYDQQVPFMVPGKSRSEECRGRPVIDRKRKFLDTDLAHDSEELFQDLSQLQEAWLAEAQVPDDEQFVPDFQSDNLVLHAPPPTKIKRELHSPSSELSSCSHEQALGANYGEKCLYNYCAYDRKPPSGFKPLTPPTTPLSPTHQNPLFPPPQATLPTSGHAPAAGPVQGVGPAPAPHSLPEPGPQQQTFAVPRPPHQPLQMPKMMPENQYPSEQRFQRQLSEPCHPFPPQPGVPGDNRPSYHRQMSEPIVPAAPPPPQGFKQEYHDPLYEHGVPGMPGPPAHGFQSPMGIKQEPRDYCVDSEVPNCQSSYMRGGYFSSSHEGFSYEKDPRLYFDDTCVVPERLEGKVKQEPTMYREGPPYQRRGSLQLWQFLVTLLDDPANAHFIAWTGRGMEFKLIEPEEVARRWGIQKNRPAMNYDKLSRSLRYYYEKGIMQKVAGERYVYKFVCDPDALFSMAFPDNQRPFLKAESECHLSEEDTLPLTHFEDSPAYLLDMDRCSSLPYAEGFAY
# Chain of CRX (O43186 whole entry): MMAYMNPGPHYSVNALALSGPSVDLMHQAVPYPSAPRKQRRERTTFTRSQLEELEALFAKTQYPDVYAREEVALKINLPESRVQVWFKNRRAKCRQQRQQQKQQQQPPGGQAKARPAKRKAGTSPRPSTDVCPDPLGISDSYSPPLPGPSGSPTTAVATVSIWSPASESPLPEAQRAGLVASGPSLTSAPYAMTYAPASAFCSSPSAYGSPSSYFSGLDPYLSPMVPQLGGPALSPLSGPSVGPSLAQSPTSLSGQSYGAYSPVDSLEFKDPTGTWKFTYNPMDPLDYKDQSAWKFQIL
# Chain of ETV6 (P41212 whole entry): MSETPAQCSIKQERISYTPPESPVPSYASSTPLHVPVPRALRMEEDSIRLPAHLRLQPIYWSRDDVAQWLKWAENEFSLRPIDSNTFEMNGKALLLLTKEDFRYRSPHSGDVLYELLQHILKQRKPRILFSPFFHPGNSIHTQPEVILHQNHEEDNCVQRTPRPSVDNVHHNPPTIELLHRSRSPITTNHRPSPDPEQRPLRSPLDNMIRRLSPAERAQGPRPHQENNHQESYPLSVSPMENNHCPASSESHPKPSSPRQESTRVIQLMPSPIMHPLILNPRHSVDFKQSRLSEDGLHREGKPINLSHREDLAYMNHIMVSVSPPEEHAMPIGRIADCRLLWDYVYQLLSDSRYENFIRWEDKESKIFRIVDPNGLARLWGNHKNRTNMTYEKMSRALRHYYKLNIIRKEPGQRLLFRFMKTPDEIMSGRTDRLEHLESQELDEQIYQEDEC
# Chain of ETV1 (P50549 whole entry): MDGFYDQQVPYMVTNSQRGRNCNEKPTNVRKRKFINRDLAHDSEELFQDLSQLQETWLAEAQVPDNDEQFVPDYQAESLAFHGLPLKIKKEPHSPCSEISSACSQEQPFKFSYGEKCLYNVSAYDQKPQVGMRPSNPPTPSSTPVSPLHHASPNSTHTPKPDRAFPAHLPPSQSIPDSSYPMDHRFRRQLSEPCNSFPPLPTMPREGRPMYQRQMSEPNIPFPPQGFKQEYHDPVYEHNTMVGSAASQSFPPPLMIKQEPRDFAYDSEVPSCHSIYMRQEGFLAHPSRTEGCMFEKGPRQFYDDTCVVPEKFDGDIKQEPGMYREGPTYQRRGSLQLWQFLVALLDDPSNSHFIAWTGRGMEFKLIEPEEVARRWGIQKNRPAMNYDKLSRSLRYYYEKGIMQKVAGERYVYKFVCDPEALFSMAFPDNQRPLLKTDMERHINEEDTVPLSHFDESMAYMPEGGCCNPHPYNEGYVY
# Chain of ELF4 (Q99607 whole entry): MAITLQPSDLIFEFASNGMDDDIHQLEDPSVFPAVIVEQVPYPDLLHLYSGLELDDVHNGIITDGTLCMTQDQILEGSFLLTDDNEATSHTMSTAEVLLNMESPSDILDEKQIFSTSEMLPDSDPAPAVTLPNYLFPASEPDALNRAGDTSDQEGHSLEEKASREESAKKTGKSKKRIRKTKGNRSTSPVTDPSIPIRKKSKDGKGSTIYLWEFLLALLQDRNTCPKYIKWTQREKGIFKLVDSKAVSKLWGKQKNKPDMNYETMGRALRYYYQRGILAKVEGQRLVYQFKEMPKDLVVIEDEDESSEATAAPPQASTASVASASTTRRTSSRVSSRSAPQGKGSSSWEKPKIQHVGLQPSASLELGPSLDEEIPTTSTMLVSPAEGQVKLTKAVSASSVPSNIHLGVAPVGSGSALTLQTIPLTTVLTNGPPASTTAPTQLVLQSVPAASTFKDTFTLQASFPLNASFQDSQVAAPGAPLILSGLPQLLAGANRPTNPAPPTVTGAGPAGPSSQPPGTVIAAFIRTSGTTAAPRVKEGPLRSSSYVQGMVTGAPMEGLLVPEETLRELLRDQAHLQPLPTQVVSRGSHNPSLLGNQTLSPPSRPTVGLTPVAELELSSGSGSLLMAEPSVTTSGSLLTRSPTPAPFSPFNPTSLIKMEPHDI
# Chain of HSF1 (Q00613 whole entry): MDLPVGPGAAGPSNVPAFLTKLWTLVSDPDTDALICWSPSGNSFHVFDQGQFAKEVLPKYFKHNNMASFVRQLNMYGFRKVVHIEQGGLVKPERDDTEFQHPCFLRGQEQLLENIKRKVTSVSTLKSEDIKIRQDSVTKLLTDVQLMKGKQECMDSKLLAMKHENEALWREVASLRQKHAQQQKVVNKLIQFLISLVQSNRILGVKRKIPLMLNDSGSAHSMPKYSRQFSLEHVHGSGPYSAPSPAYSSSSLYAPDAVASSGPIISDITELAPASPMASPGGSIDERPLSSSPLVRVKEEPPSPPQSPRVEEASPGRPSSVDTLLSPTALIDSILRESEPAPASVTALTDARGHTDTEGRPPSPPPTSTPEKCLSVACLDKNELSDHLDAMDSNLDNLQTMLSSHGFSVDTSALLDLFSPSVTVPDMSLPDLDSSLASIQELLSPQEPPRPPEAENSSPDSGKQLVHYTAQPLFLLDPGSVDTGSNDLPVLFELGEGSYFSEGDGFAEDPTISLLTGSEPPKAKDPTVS
sequence,measurement,setting,value
ACGCTA,binding signal,[1],"1.13 fold enrichment (6-mer frequency, TF over GST control)"
same,binding signal,[2],"1.17 fold enrichment (6-mer frequency, TF over GST control)"
same,binding signal,[3],"1.12 fold enrichment (6-mer frequency, TF over GST control)"
same,binding signal,[4],"1.09 fold enrichment (6-mer frequency, TF over GST control)"
same,binding signal,[5],"1.25 fold enrichment (6-mer frequency, TF over GST control)"
same,binding signal,[6],"1.06 fold enrichment (6-mer frequency, TF over GST control)"
same,binding signal,[7],"1.28 fold enrichment (6-mer frequency, TF over GST control)"
same,binding signal,[8],"1.17 fold enrichment (6-mer frequency, TF over GST control)"
same,binding signal,[9],"1.18 fold enrichment (6-mer frequency, TF over GST control)"
same,binding signal,[10],"1.09 fold enrichment (6-mer frequency, TF over GST control)"
same,binding signal,[11],"1.2 fold enrichment (6-mer frequency, TF over GST control)"
same,binding signal,[12],"1.12 fold enrichment (6-mer frequency, TF over GST control)"
same,binding signal,[13],"1.01 fold enrichment (6-mer frequency, TF over GST control)"
same,binding signal,[14],"1.15 fold enrichment (6-mer frequency, TF over GST control)"
same,binding signal,[15],"1.17 fold enrichment (6-mer frequency, TF over GST control)"
same,binding signal,[16],"1.12 fold enrichment (6-mer frequency, TF over GST control)"
same,binding signal,[17],"1.21 fold enrichment (6-mer frequency, TF over GST control)"
same,binding signal,[18],"1.08 fold enrichment (6-mer frequency, TF over GST control)"
